Assay results published in PubChem BioAssay (NCI).
About 83,000 compounds went through this panel and 20% of them were active in at least one assay; those are over-represented in the sample as a whole.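 Each cell line was grown in a 96-well plate and treated with one concentration of compound for 48 hours. Values below 10 were considered active.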 Unmarked numbers belong to inactive results. Activity calls are given as the source filed them.

Key:
Assay in all cases: NCI-60 one-dose screen, 48 h (100 = growth as untreated, 0 = no growth, -100 = all killed)
Conditions in all cases: 10 µM unless noted
NCI-H23 lung = tested on: NCI-H23 lung
NCI-H226 lung = tested on: NCI-H226 lung
NCI-H322M lung = tested on: NCI-H322M lung
HOP-62 NSCLC = tested on: HOP-62 NSCLC
NCI-H460 lung = tested on: NCI-H460 lung
HOP-92 NSCLC = tested on: HOP-92 NSCLC
NCI-H522 lung = tested on: NCI-H522 lung
A549/ATCC NSCLC = tested on: A549/ATCC NSCLC
786-0 renal = tested on: 786-0 renal
COLO 205 colon = tested on: COLO 205 colon
DU-145 prostate = tested on: DU-145 prostate
K-562 leukemia = tested on: K-562 leukemia
MALME-3M melanoma = tested on: MALME-3M melanoma
MDA-MB-231 breast = tested on: MDA-MB-231 breast
RXF 393 renal = tested on: RXF 393 renal
SF-268 CNS = tested on: SF-268 CNS
SF-295 CNS = tested on: SF-295 CNS
SF-539 CNS = tested on: SF-539 CNS
UACC-257 melanoma = tested on: UACC-257 melanoma
M14 melanoma = tested on: M14 melanoma

Row | SMILES | growth (NCI-H23 lung) | growth (NCI-H226 lung) | growth (NCI-H322M lung) | growth (HOP-62 NSCLC) | growth (NCI-H460 lung) | growth (HOP-92 NSCLC) | growth (NCI-H522 lung) | growth (A549/ATCC NSCLC) | growth (786-0 renal) | growth (COLO 205 colon) | growth (DU-145 prostate) | growth (K-562 leukemia) | growth (MALME-3M melanoma) | growth (MDA-MB-231 breast) | growth (RXF 393 renal) | growth (SF-268 CNS) | growth (SF-295 CNS) | growth (SF-539 CNS) | growth (UACC-257 melanoma) | growth (M14 melanoma)
1 | COc1ccc2c(c1)[n+]([O-])c(C(=O)/C=C/C=C(\Cl)c1cc(OC)c(OC)c(OC)c1)c(C)[n+]2[O-] | 79.7% | 103% | 87.5% | -3.57% (active) | 102% | 61.3% | 56.6% | 98.4% | 61.4% | 127% | 96.7% | 110% | 61.5% | 74.9% | 47.8% | 47.1% | 21.3% | 66.8% | 108% | 102%
2 | CCOC(=O)c1cnc2ccccc2c1Cl | 96.9% | 99.2% | 122% | 99.6% | 93% | 70.4% | 92.1% | 104% | 94.3% | 96.2% | 98.3% | 116% | 126% | 85.4% | 127% | 99.5% | 107% | 85.9% | 109% | 92.2%
3 | O=C1N(Cc2ccccc2Cl)c2ccccc2C12NN=C(c1cccc(Cl)c1)S2 (stereo not given) | -18.7% (active) | -58.4% (active) | -12.7% (active) | -22.6% (active) | -50.7% (active) | -68.3% (active) | 16.7% | -63.7% (active) | -67.7% (active) | 66.8% | -46.2% (active) | 10.1% | -23.6% (active) | -4.77% (active) | -73% (active) | 26.2% | -44.9% (active) | 6.32% (active) | 18.9% | 4.67% (active)
4 | O=C(/C=C/c1cn(-c2ccccc2)nc1-c1ccc([N+](=O)[O-])cc1)c1ccc(Cl)cc1 | 48.4% | 39% | 75.1% | 24.5% | 29.1% | 58.5% | 23.3% | 61.8% | -92.5% (active) | 40.2% | 20.4% | 12.4% | 49.7% | 14.7% | 27.3% | 34.5% | 77% | 30% | 103% | 37.8%
5 | CCNc1nc(-c2ccc(Cl)c(OC)c2)c(-c2ccnc(NCCCNS(=O)(=O)c3ccc(Cl)cc3)n2)s1 | 83.7% | 72.2% | 101% | 61.7% | 63.7% | 20.9% | 28.9% | 44.9% | 54.3% | 11.7% | 74.3% | 32.3% | 7.63% (active) | 50.9% | 70.2% | 60.4% | 70.3% | 86.6% | 29.2% | 23%
6 | CNC(=O)c1cc(Oc2ccc3c(c2)sc2nc(-c4cc(OC)c(OC)c(OC)c4)cn23)ccn1 | 61.1% | 49% | 72.5% | 66.8% | 66.2% | 15.8% | 50.4% | 63.6% | 68.1% | 16.7% | 75.2% | 29.3% | -8.33% (active) | 33.8% | 63.2% | 72% | 51% | 62.8% | 49.7% | 52%
7 | COc1ccc(-c2csc(N(C(=O)N3CCN(c4cc5c(cc4F)c(=O)c(C(=O)O)cn5C4CC4)CC3)c3ccccc3)n2)cc1 | 4.28% (active) | 28.5% | 4.9% (active) | 9.2% (active) | 3.65% (active) | -18.1% (active) | -21.8% (active) | 13.6% | 19.6% | 17.9% | 17.6% | 14% | 9.18% (active) | 28.3% | 35.8% | 22.9% | 3.69% (active) | 9.1% (active) | 12.4% | 26.6%
